According to PubChem BioAssay (NCI):
About 83,000 compounds went through this panel and 20% of them were active in at least one assay; those are over-represented in the sample as a whole.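 48-hour exposure, single concentration, 96-well plates; percent growth endpoint where 0 means no net growth. Active: below 10.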 The source made the active and inactive calls.

Legend:
Test in all cases: NCI-60 one-dose screen, 48 h (100 = growth as untreated, 0 = no growth, -100 = all killed)
Conditions in all cases: 10 µM unless noted
SR leukemia = test system: SR leukemia
RPMI-8226 leukemia = test system: RPMI-8226 leukemia
OVCAR-8 ovarian = test system: OVCAR-8 ovarian
OVCAR-5 ovarian = test system: OVCAR-5 ovarian
OVCAR-4 ovarian = test system: OVCAR-4 ovarian
SK-OV-3 ovarian = test system: SK-OV-3 ovarian
OVCAR-3 ovarian = test system: OVCAR-3 ovarian
HS 578T breast = test system: HS 578T breast
IGROV1 ovarian = test system: IGROV1 ovarian
NCI/ADR-RES ovarian = test system: NCI/ADR-RES ovarian

Measured: growth

CS(=O)(=O)c1ccc(-n2nc(-c3ccc(Br)cc3)c3ccccc3c2=O)cc1
inactive: SR leukemia 110% | RPMI-8226 leukemia 99.8% | OVCAR-8 ovarian 100% | OVCAR-5 ovarian 108% | OVCAR-4 ovarian 97.8% | SK-OV-3 ovarian 94.3% | OVCAR-3 ovarian 102% | HS 578T breast 100%

Nc1n[nH]c2cc(F)c([C@@H]3Nc4ccc5[nH]ncc5c4[C@H]4C5CCC(C5)[C@@H]34)cc12 (some centres not stated)
active: SR leukemia 9.53% | HS 578T breast -4.82% | NCI/ADR-RES ovarian -26.9%
inactive: RPMI-8226 leukemia 32.1% | OVCAR-8 ovarian 19.5% | OVCAR-5 ovarian 30.1% | OVCAR-4 ovarian 32.1% | SK-OV-3 ovarian 20.6% | IGROV1 ovarian 15% | OVCAR-3 ovarian 12.9%

COc1ccc2c(c1)C(=O)/C(=C/c1cccnc1)CC2
active: RPMI-8226 leukemia 1.31%
inactive: SR leukemia 30.7% | OVCAR-8 ovarian 96.8% | OVCAR-5 ovarian 93% | OVCAR-4 ovarian 93.4% | SK-OV-3 ovarian 101% | IGROV1 ovarian 101% | OVCAR-3 ovarian 98.6% | HS 578T breast 115% | NCI/ADR-RES ovarian 94.8%

Cc1cc(N[C@@H]2CCC[C@H](Nc3ccnc4cc(Cl)ccc34)C2)nc(N2CCCCCC2)n1
active: SR leukemia -57.4% | RPMI-8226 leukemia -52.2% | OVCAR-8 ovarian -43% | OVCAR-5 ovarian -15.8% | OVCAR-4 ovarian -5.16% | SK-OV-3 ovarian -51.9% | IGROV1 ovarian -45.5% | OVCAR-3 ovarian -58.8% | HS 578T breast -46.8% | NCI/ADR-RES ovarian -39.8%

CCOc1nc(-c2ccccc2)cc2c(O)c(C(=O)O)[nH]c(=O)c12
inactive: SR leukemia 98.1% | RPMI-8226 leukemia 58.1% | OVCAR-8 ovarian 107% | OVCAR-5 ovarian 104% | OVCAR-4 ovarian 99% | SK-OV-3 ovarian 97.5% | IGROV1 ovarian 96.1% | OVCAR-3 ovarian 101% | HS 578T breast 104% | NCI/ADR-RES ovarian 60.9%

CN(C)c1ccc(NC(=O)c2ccc(/C=C/C(=O)c3ncc[nH]3)cc2)cc1
inactive: OVCAR-8 ovarian 26.6% | OVCAR-5 ovarian 95.4% | OVCAR-4 ovarian 75.7% | SK-OV-3 ovarian 64.2% | IGROV1 ovarian 69.8% | OVCAR-3 ovarian 25.7% | HS 578T breast 88.1% | NCI/ADR-RES ovarian 64%
active: SR leukemia 5.75% | RPMI-8226 leukemia -4.78%

COc1ccc2[nH]cc(-c3noc(C(=O)c4cn(C)c5ccc(F)cc45)n3)c2c1
inactive: SR leukemia 89.7% | RPMI-8226 leukemia 104% | OVCAR-8 ovarian 93.6% | OVCAR-5 ovarian 99.9% | OVCAR-4 ovarian 95.2% | SK-OV-3 ovarian 87.3% | OVCAR-3 ovarian 97.5% | HS 578T breast 90.9% | NCI/ADR-RES ovarian 96%

CC(=O)Oc1ccc(Cl)cc1CN(C(C)=O)C1CCCCC1
inactive: SR leukemia 92.9% | RPMI-8226 leukemia 84% | OVCAR-8 ovarian 97.1% | OVCAR-5 ovarian 103% | OVCAR-4 ovarian 119% | SK-OV-3 ovarian 99.7% | OVCAR-3 ovarian 114% | HS 578T breast 104% | NCI/ADR-RES ovarian 110%

CCCCC/C(C=C(C#N)C#N)=C/c1ccccc1
inactive: OVCAR-8 ovarian 12.3% | OVCAR-5 ovarian 113% | OVCAR-4 ovarian 86.4% | NCI/ADR-RES ovarian 65%
active: SR leukemia 7.75% | RPMI-8226 leukemia -14.1%

COc1ccccc1Nc1nc(-c2cc3cccc(C(F)(F)F)c3oc2=O)cs1
inactive: SR leukemia 10.2% | RPMI-8226 leukemia 16.8% | OVCAR-5 ovarian 67% | OVCAR-4 ovarian 37.1% | SK-OV-3 ovarian 31.3% | HS 578T breast 31.4% | NCI/ADR-RES ovarian 15%
active: OVCAR-8 ovarian 9.28% | OVCAR-3 ovarian -21.7%

CN(CCCCCl)P(=O)(OCc1ccc([N+](=O)[O-])o1)C(F)(F)c1ccc(CC(=O)NC[C@@H](O)/C=C\[C@@H](O)[C@H](CO)Cc2ccccc2)cc1 (some centres not stated)
inactive: SR leukemia 47.7% | RPMI-8226 leukemia 77.1% | OVCAR-8 ovarian 95.1% | OVCAR-5 ovarian 111% | OVCAR-4 ovarian 95.2% | IGROV1 ovarian 99.4% | OVCAR-3 ovarian 107% | HS 578T breast 103% | NCI/ADR-RES ovarian 101%

O=C(CN(C(=O)Cn1c(=O)n2nnnc2c2ccccc21)c1ccccc1C(F)(F)F)Nc1ccc(C(F)(F)F)cc1
inactive: SR leukemia 111% | RPMI-8226 leukemia 103% | OVCAR-8 ovarian 100% | OVCAR-5 ovarian 106% | OVCAR-4 ovarian 97.1% | SK-OV-3 ovarian 103% | OVCAR-3 ovarian 110% | HS 578T breast 103% | NCI/ADR-RES ovarian 106%

CCc1nc(N)nc(N)c1C#CC(C)c1ccc(-c2ccncc2)cc1Cl (configuration not stated)
inactive: SR leukemia 14.7% | RPMI-8226 leukemia 15.1% | OVCAR-8 ovarian 20.8% | OVCAR-5 ovarian 57.6% | OVCAR-4 ovarian 30.9% | SK-OV-3 ovarian 33% | OVCAR-3 ovarian 19.1% | HS 578T breast 38.7% | NCI/ADR-RES ovarian 21.8%

CCOc1ccc(-n2nc(C(=O)Nc3ccccc3)nc2-c2cc(OC)c(OC)c(OC)c2)cc1
inactive: SR leukemia 17% | RPMI-8226 leukemia 47.4% | OVCAR-8 ovarian 61.6% | OVCAR-5 ovarian 84.1% | OVCAR-4 ovarian 59.5% | SK-OV-3 ovarian 51% | OVCAR-3 ovarian 43.2% | HS 578T breast 39.6% | NCI/ADR-RES ovarian 45.7%

CCOc1cc2ncc(C#N)c(Nc3ccc(F)c(Cl)c3)c2cc1NC(=O)CC1CCSS1 (configuration not stated)
active: SR leukemia -27.8% | RPMI-8226 leukemia -5.51% | OVCAR-8 ovarian -41.7% | OVCAR-5 ovarian -40.6% | OVCAR-4 ovarian -69.4% | SK-OV-3 ovarian -91.7% | OVCAR-3 ovarian -86.3% | HS 578T breast -17.4% | NCI/ADR-RES ovarian -30.3%

COc1ccc(NC2=C(Sc3nc(C)cc(C)n3)C(=O)N(Cc3ccccc3)C2=O)cc1Cl
inactive: SR leukemia 63.4% [30 µM] | RPMI-8226 leukemia 39.3% [30 µM] | OVCAR-8 ovarian 29.3% [30 µM] | OVCAR-5 ovarian 124% [30 µM] | OVCAR-4 ovarian 78.6% [30 µM] | SK-OV-3 ovarian 117% [30 µM] | OVCAR-3 ovarian 92% [30 µM] | NCI/ADR-RES ovarian 63.5% [30 µM]
active: HS 578T breast -21.7% [30 µM]

CCCCn1c(-c2ccc(C(=O)O/N=C(\N)c3ccc4c(c3)OCO4)cc2)nc(-c2ccccc2)c1-c1ccccc1
inactive: RPMI-8226 leukemia 29.6% | OVCAR-8 ovarian 44.5% | OVCAR-5 ovarian 54.1% | OVCAR-4 ovarian 40.1% | SK-OV-3 ovarian 89.5% | OVCAR-3 ovarian 38.5% | HS 578T breast 41.1% | NCI/ADR-RES ovarian 18.6%
active: SR leukemia -29.2%

CCNc1ncnc2c1cnn2C1CCCO1 (configuration not stated)
inactive: SR leukemia 94.3% | RPMI-8226 leukemia 98.5% | OVCAR-8 ovarian 115% | OVCAR-5 ovarian 102% | OVCAR-4 ovarian 108% | SK-OV-3 ovarian 104% | OVCAR-3 ovarian 111% | HS 578T breast 113% | NCI/ADR-RES ovarian 100%

CC(C)(C)CC(C)(C)c1ccc(OCCOCC[N+](C)(C)Cc2ccccc2)cc1
active: SR leukemia -50.8% | RPMI-8226 leukemia -60.3% | OVCAR-8 ovarian -65.7% | OVCAR-4 ovarian -16% | IGROV1 ovarian -45.9% | OVCAR-3 ovarian -35%
inactive: OVCAR-5 ovarian 29.6% | HS 578T breast 26.1% | NCI/ADR-RES ovarian 112%
